Conditions in all cases: mRNA level, 48 h; actives raise or lower the signal
Read-out in assay [1]: Cytochrome P450 (CYP24A1), CYP24A1 (gene 1591)
Nature of the assay: LTEA_HepaRG_CYP24A1: Life Technologies and Expression Analysis (LTEA) Assay for Cytochrome P450 (CYP24A1) using HepaRG (AID 2283478). The essentials: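 qRT-PCR read-out: CYP24A1 transcript levels normalized to three housekeeping genes, bidirectional curve fits against 0.5% DMSO baseline. Human HepaRG cells treated 48 h with chemicals at eight concentrations from 100 uM in half-log steps.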

Read-out in assay [2]: Cytochrome P450 (CYP1A2), CYP1A2 (gene 1544)
Briefly: LTEA_HepaRG_CYP1A2: Life Technologies and Expression Analysis (LTEA) Assay for Cytochrome P450 (CYP1A2) using HepaRG (AID 2283479). The essentials: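 HepaRG, 48 h exposure, top 100 uM, half-log 8-pt, 0.5% DMSO vehicle, duplicates. Readout: TaqMan qRT-PCR of CYP1A2 mRNA, housekeeping-normalized (ACTB/GAPDH/POLR2A). Gain/loss fit relative to DMSO baseline.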

Read-out in assay [3]: cysteine-aspartic acid protease (CASP8), CASP8 (gene 841)
Briefly: LTEA_HepaRG_CASP8: Life Technologies and Expression Analysis (LTEA) Assay for cysteine-aspartic acid protease (CASP8) using HepaRG (AID 2283480). The essentials:
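qRT-PCR readout of CASP8 mRNA, normalized to three housekeeping genes, after 48 h chemical exposure of HepaRG cells; 8-point half-log series, top 100 uM, 0.5% DMSO vehicle. Bidirectional curve fitting against DMSO baseline.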

Read-out in assay [4]: Cytochrome P450 (CYP2B6), CYP2B6 (gene 1555)
Briefly: LTEA_HepaRG_CYP2B6: Life Technologies and Expression Analysis (LTEA) Assay for Cytochrome P450 (CYP2B6) using HepaRG (AID 2283481). The essentials:
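Read-out is CYP2B6 mRNA by TaqMan qRT-PCR, normalized to three housekeeping genes and fitted bidirectionally against 0.5% DMSO baseline. Human HepaRG cells received test chemicals for 48 h, top concentration 100 uM, half-log dilutions.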

Read-out in assay [5]: Cytochrome P450 2C19 (Homo sapiens) (UniProt P33261)
Briefly: LTEA_HepaRG_CYP2C19: Life Technologies and Expression Analysis (LTEA) Assay for CYP2C19 using HepaRG (AID 2283482). The essentials: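 HepaRG, 48 h chemical exposure, 8-pt half-log series from 100 uM in 0.5% DMSO, duplicates. Readout: CYP2C19 mRNA by TaqMan qRT-PCR, housekeeping-normalized. Bidirectional fit vs DMSO baseline; phenobarbital 1mM as induction control.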

Read-out in another assay: CYP2C8 (gene 1558)
Nature of the assay: LTEA_HepaRG_CYP2C8: Life Technologies and Expression Analysis (LTEA) Assay for CYP2C8 using HepaRG (AID 2283483). The essentials:
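HepaRG (human liver line), 48 h chemical exposure, 8-pt half-log series from 100 uM, 0.5% DMSO vehicle. Readout: CYP2C8 transcript by qRT-PCR, housekeeping-normalized. Bidirectional fit vs DMSO baseline.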

Read-out in another assay: CYP2C9 (gene 1559)
Briefly: LTEA_HepaRG_CYP2C9: Life Technologies and Expression Analysis (LTEA) Assay for CYP2C9 using HepaRG (AID 2283484). An outline of the steps: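 HepaRG, 48 h dosing, 8-pt half-log series, top 100 uM, 0.5% DMSO vehicle. Read-out: CYP2C9 transcript by TaqMan qRT-PCR, housekeeping-normalized (ACTB/GAPDH/POLR2A). Gain or loss fitted vs DMSO baseline.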

Read-out in assay [6]: DNA damage-inducible transcript 3 (DDIT3), DDIT3 (gene 1649)
Briefly: LTEA_HepaRG_DDIT3: Life Technologies and Expression Analysis (LTEA) Assay for DNA damage-inducible transcript 3 (DDIT3) using HepaRG (AID 2283488). The essentials:
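Cells are human HepaRG liver cells treated for 48 h with eight half-log concentrations up to 100 uM in 0.5% DMSO. Transcript levels come from qRT-PCR normalized to three housekeeping genes, with activity fitted in both directions relative to vehicle.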

Read-out in assay [7]: Pro-epidermal growth factor (Homo sapiens) (UniProt P01133)
Nature of the assay: LTEA_HepaRG_EGF: Life Technologies and Expression Analysis (LTEA) Assay for Epidermal growth factor (EGF) using HepaRG (AID 2283489). The essentials:
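qRT-PCR readout of EGF transcript after 48 h chemical exposure of HepaRG cells; eight concentrations from 100 uM down in half-log steps, duplicate wells, 0.5% DMSO vehicle. Bidirectional curve fitting against DMSO baseline.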

Read-out in assay [8]: Early growth response protein 1 (EGR1) transcription factor, EGR1 (gene 1958)
Nature of the assay: LTEA_HepaRG_EGR1: Life Technologies and Expression Analysis (LTEA) Assay for Early growth response protein 1 (EGR1) transcription factor using HepaRG (AID 2283490). An outline of the steps:
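HepaRG, 48 h exposure, 8-pt half-log series from 100 uM, 0.5% DMSO vehicle; EGR1 transcript by TaqMan qRT-PCR (Fluidigm array), housekeeping-normalized; bidirectional fit relative to DMSO baseline.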

Read-out in assay [9]: Ezrin (EZR), EZR (gene 7430)
Nature of the assay: LTEA_HepaRG_EZR: Life Technologies and Expression Analysis (LTEA) Assay for Ezrin (EZR) using HepaRG (AID 2283491). The essentials: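 Read-out is EZR transcript level by qRT-PCR, normalized to three housekeeping genes and fitted bidirectionally against the DMSO control. Human HepaRG cells received test chemicals for 48 h at eight half-log concentrations up to 100 uM in 0.5% DMSO.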

Read-out in the next assay: CYP3A5 (gene 1577)
Nature of the assay: LTEA_HepaRG_CYP3A5: Life Technologies and Expression Analysis (LTEA) Assay for CYP3A5 using HepaRG (AID 2283493). An outline of the steps:
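Human HepaRG hepatic cells receive 48 h chemical treatment at eight concentrations (half-log steps from 100 uM) in 0.5% DMSO. Expression of CYP3A5 is quantified by Fluidigm qRT-PCR and normalized to three reference genes.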

Read-out in assay [10]: Fatty Acid-Binding Protein 1 (FABP1), FABP1 (gene 2168)
Nature of the assay: LTEA_HepaRG_FABP1: Life Technologies and Expression Analysis (LTEA) Assay for Fatty Acid-Binding Protein 1 (FABP1) using HepaRG (AID 2283494). An outline of the steps:
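qRT-PCR readout of FABP1 transcript (normalized to three housekeeping genes) after 48 h chemical exposure of HepaRG cells; eight concentrations, half-log steps, max 100 uM, 0.5% DMSO vehicle; gain or loss fitted relative to DMSO baseline.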

Read-out in assay [11]: Cytochrome P450 4A22 (Homo sapiens) (UniProt Q5TCH4)
Nature of the assay: LTEA_HepaRG_CYP4A22: Life Technologies and Expression Analysis (LTEA) Assay for Cytochrome P450 4A22 (CYP4A22) using HepaRG (AID 2283495). The essentials: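 HepaRG, 48 h post-plating -> serum-free induction medium; dosed 48 h, duplicate, 8 conc. (100 uM top, half-log), 0.5% DMSO. Readout: CYP4A22 mRNA by qRT-PCR, ACTB/GAPDH/POLR2A normalization; gain/loss fit relative to DMSO.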

Read-out in assay [12]: Cytochrome P450 7A1 (Homo sapiens) (UniProt P22680)
Nature of the assay: LTEA_HepaRG_CYP7A1: Life Technologies and Expression Analysis (LTEA) Assay for Cytochrome P450 7A1 (CYP7A1) using HepaRG (AID 2283496). The essentials: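 HepaRG, 48 h exposure, 8-pt half-log series from 100 uM, 0.5% DMSO vehicle, duplicates. Readout: TaqMan qRT-PCR mRNA vs three housekeeping genes; bidirectional curve fit against DMSO baseline.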

Read-out in assay [13]: Glutathione S-Transferase (GSTA2), GSTA2 (gene 2939)
Briefly: LTEA_HepaRG_GSTA2: Life Technologies and Expression Analysis (LTEA) Assay for Glutathione S-Transferase (GSTA2) using HepaRG (AID 2283497). An outline of the steps: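 qRT-PCR readout of GSTA2 transcript, normalized to three housekeeping genes, fitted bidirectionally against 0.5% DMSO baseline. Differentiated HepaRG cells received compound for 48 h at 8 concentrations (top 100 uM, half-log steps).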

Read-out in the next assay: CYP2E1 (gene 1571)
Nature of the assay: LTEA_HepaRG_CYP2E1: Life Technologies and Expression Analysis (LTEA) Assay for CYP2E1 using HepaRG (AID 2283485). An outline of the steps:
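Readout is qRT-PCR of CYP2E1 mRNA, normalized to three housekeeping genes and fitted bidirectionally against 0.5% DMSO. HepaRG cells were dosed 48 h at eight concentrations, highest 100 uM with half-log dilutions.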

Read-out in the next assay: CYP4A11 (gene 1579)
Briefly: LTEA_HepaRG_CYP4A11: Life Technologies and Expression Analysis (LTEA) Assay for CYP4A11 using HepaRG (AID 2283486). The essentials:
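CYP4A11 transcript levels were quantified by TaqMan qRT-PCR after HepaRG human liver cells were treated for 48 hours with test chemicals (top 100 uM, half-log dilutions, 0.5% DMSO). Gain or loss of signal was fitted relative to DMSO.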

Read-out in assay [14]: Cytochrome P450 3A7 (Homo sapiens) (UniProt P24462)
Briefly: LTEA_HepaRG_CYP3A7: Life Technologies and Expression Analysis (LTEA) Assay for CYP3A7 using HepaRG (AID 2283492). An outline of the steps:
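CYP3A7 transcript levels were read by TaqMan qRT-PCR on Fluidigm arrays after 48 h chemical exposure of human HepaRG cells, with housekeeping-gene normalisation. Eight half-log concentrations up to 100 uM in 0.5% DMSO were tested in duplicate.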

Read-out in assay [15]: Cytochrome P450 3A4 (Homo sapiens) (UniProt P08684)
Nature of the assay: LTEA_HepaRG_CYP3A4: Life Technologies and Expression Analysis (LTEA) Assay for CYP3A4 using HepaRG (AID 2283487). An outline of the steps:
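HepaRG, 48 h exposure, 8-pt CRC from 100 uM (half-log), 0.5% DMSO, duplicates; serum-free induction medium. Readout: CYP3A4 mRNA, qRT-PCR, ACTB/GAPDH/POLR2A normalization. Bidirectional fit vs DMSO.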

Structures are written as SMILES. Activity calls are given as the source filed them. The calls were made as follows: active = hit-call score of the fitted dose curve at least 0.9, where 1 is the maximum; inactive = score below 0.9.

One may read the AC50 as the midpoint of the concentration-response curve, whichever way the signal moves.

Cytochrome P450 2C19 (Homo sapiens), sequence (P33261 whole entry, looked up): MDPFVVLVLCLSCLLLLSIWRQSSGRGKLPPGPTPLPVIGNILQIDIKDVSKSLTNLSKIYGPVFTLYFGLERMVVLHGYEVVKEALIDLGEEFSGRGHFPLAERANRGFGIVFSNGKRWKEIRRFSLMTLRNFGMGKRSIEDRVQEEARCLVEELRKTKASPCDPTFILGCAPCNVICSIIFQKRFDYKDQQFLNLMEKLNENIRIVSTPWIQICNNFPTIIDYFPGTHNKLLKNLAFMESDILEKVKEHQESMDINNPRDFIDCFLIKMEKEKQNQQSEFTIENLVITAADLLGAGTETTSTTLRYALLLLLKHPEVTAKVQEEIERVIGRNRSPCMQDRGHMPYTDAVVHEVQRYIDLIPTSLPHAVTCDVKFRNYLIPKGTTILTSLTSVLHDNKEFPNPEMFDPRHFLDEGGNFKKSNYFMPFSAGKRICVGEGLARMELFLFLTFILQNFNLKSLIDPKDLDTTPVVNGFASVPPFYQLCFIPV
Cytochrome P450 3A7 (Homo sapiens), sequence (P24462 whole entry, looked up): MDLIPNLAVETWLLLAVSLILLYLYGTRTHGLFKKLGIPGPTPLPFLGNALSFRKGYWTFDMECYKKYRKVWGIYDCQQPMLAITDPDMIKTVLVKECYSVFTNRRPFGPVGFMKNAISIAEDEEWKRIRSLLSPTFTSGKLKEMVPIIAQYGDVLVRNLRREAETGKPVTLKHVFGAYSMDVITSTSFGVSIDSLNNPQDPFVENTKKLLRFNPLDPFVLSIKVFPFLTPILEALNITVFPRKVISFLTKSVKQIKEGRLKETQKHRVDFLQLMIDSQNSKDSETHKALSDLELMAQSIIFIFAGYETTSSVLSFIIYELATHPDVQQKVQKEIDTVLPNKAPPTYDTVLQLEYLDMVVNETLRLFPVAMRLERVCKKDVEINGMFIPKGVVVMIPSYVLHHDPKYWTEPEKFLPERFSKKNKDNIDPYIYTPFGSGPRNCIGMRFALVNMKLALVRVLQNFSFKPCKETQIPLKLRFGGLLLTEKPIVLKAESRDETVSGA
Cytochrome P450 3A4 (Homo sapiens), sequence (P08684 whole entry, looked up): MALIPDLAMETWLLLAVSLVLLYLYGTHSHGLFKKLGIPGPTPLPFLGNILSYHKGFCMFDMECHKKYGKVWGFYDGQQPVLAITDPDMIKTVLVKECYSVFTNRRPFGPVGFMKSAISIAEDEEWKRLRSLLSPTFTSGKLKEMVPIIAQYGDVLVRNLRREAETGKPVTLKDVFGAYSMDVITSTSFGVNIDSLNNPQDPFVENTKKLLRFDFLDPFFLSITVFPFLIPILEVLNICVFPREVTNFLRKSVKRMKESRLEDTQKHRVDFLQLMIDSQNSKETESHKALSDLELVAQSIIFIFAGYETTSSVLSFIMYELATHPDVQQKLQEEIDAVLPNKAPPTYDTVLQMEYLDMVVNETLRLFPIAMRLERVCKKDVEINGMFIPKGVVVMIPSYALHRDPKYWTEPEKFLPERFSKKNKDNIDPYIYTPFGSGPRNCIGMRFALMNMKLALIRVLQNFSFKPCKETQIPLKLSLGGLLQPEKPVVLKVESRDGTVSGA

Take `Cc1ccc(-c2cc(C(F)(F)F)nn2-c2ccc(S(N)(=O)=O)cc2)cc1`: the compound was classed as inactive (in assay [1]; in [3]; with CYP2C8 (gene 1558); with CYP2C9 (gene 1559); in assay [7]; in assay [8]). Moreover, the compound was classed as inactive in [9], in [11] and in assay [12]. For the same compound, the half-maximal activity concentration (AC50) is 15.8 µM (active) in [2]; 90.2 µM (active) in [4]; 23.6 µM (active) in [5]; 68.8 µM (active) in assay [6]; 82 µM (active) with CYP3A5 (gene 1577); 50 µM (active) in assay [10]. Further, the AC50 in assay [13] is 82.1 µM (active).

Consider `CCc1nc(N)nc(N)c1-c1ccc(Cl)cc1`, for which the compound was classed as inactive in [1], in assay [3], in [7], in assay [8], in assay [9] and in assay [14]. In addition, the outcome (with CYP3A5 (gene 1577); in [10]) was inactive. For the same compound, the AC50 is 23.8 µM (active) in assay [2]; 82.3 µM (active) in assay [4]; 79.6 µM (active) with CYP2C8 (gene 1558); 44.5 µM (active) with CYP2C9 (gene 1559); 26 µM (active) with CYP2E1 (gene 1571); 64.2 µM (active) with CYP4A11 (gene 1579). The AC50 in assay [6] was 77.8 µM (active); in [11] it was 60.7 µM (active); in assay [12] it was 2.6 µM (active); in assay [13], 41.8 µM (active).

Regarding `CC(=O)OCC(COC(C)=O)OC(C)=O`, the compound was called inactive (in [1]; in assay [2]; in [3]; in assay [4]; in [5]; with CYP2C8 (gene 1558)). Further, the compound was called inactive (in the assay with CYP2C9 (gene 1559); in assay [15]; in [6]; in [7]; in assay [8]; in [9]). In addition, the outcome (in assay [14]; with CYP3A5 (gene 1577); in [10]; in assay [12]; in assay [13]) was inactive.

With `CCCCCCCCCCCCCCOS(=O)(=O)O`, the compound was called inactive in [1], in [2], in assay [3], in assay [5], in assay [15] and in [6]. Further, the result (in assay [8]; in [9]; in assay [14]; with CYP3A5 (gene 1577); in assay [10]; in assay [13]) was inactive. Also, the AC50 in [4] is 85.6 µM (active); with CYP2C8 (gene 1558) it was 12.6 µM (active); with CYP2C9 (gene 1559) it was 64.4 µM (active); in assay [12] it was 23.7 µM (active).

The record behind these values is PubChem BioAssay (EPA / NIEHS).
